Data: PubChem BioAssay (NCI)
The panel holds about 79,000 compounds, 15% with a hit somewhere; the sample as a whole holds those more often. Values without a mark were called inactive. The source made the active and inactive calls. Rule as the data show it: active = growth inhibition above about 70%; inactive = the rest.

What was measured:
[1] = NCI Yeast Anticancer Drug Screen. Data for the rad50 strain (AID 155);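 also: 0% = growth of vehicle-only cultures of the same strain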; conditions: S. cerevisiae rad50 strain growth inhibition, active compounds read high
In short: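 Relative growth inhibition (compound vs vehicle) was measured in yeast with a defined repair-gene alteration.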

[2] = NCI Yeast Anticancer Drug Screen. Data for the mec2-1 strain (AID 157); conditions: S. cerevisiae mec2-1 strain, active compounds read high
In short: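 Growth inhibition is read against vehicle-treated controls after compound exposure of the mec2-1 yeast strain, which is defective in DNA damage repair or cell cycle control.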

[3] = NCI Yeast Anticancer Drug Screen. Data for the sgs1 mgt1 strain (AID 161);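 also: 0% = growth of cultures given vehicle only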; conditions: S. cerevisiae sgs1 mgt1 strain, active compounds read high
In short: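 Compounds are added to genetically altered yeast, and growth is compared with cultures given vehicle alone to give percent inhibition.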

[4] = NCI Yeast Anticancer Drug Screen. Data for the cln2 rad14 strain (AID 165);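 also: 0% = growth equal to vehicle treated cultures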; conditions: S. cerevisiae cln2 rad14 strain, active compounds read high
In short: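 Growth inhibition, relative to vehicle-treated controls, is the read-out. The test organism is a yeast strain with defined genetic alterations, cln2 rad14.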

[5] = NCI Yeast Anticancer Drug Screen. Data for the bub3 strain (AID 167); conditions: S. cerevisiae bub3 mutant strain, active compounds read high
In short: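 Screening used yeast with an engineered genetic alteration affecting cell cycle control. Compound-exposed cultures were compared with vehicle cultures, and reduced growth was taken as inhibition.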

[6] = NCI Yeast Anticancer Drug Screen. Data for the mlh1 rad18 strain (AID 175); conditions: S. cerevisiae mlh1 rad18 strain growth inhibition, active compounds read high
In short: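 Cells of a genetically altered yeast strain, deficient in DNA damage repair, were treated with compound. Their growth was then compared with that of vehicle-treated cultures to give inhibition.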

[7] = at 5.0 µM (retest, dose inferred, filed as 0.5)
[8] = at 50.0 µM (retest, dose inferred, filed as 5.0)

| Compound | growth inhibition [1, 7] | growth inhibition [1, 8] | growth inhibition ([1]; at 50.0 µM) | growth inhibition [2, 7] [%] | growth inhibition [2, 8] | growth inhibition ([2]; at 50.0 µM) | growth inhibition [3, 7] | growth inhibition [3, 8] | growth inhibition ([3]; at 50.0 µM) | growth inhibition [4, 7] [%] | growth inhibition [4, 8] | growth inhibition ([4]; at 50.0 µM) | growth inhibition [5, 7] | growth inhibition [5, 8] | growth inhibition ([5]; at 50.0 µM) | growth inhibition [6, 7] | growth inhibition [6, 8] | growth inhibition ([6]; at 50.0 µM) |
| --- | --- | --- | --- | --- | --- | --- | --- | --- | --- | --- | --- | --- | --- | --- | --- | --- | --- | --- |
| CC(=O)Nc1cc(F)c2c(c1)Cc1ccccc1-2 | 5% | 77% (active) | -1.75% | -2 | 59% | 19.5% | -1% | 84% (active) | -16.8% | 0 | 77% (active) | 89.4% (active) | 2% | 83% (active) | 90.5% (active) | 4% | 78% (active) | -14.2% |
| Oc1cc(-[n+]2ccccc2)c(O)c2ccccc12 | 15% | 82% (active) | -11.2% | 9 | 68% | 3.45% | 5% | 80% (active) | -5.35% | 9 | 71% (active) | 37.8% | 21% | 91% (active) | 6.3% | 28% | 83% (active) | 20.8% |
| Oc1cc(F)ccc1-c1ccc(F)cc1 | -5% | 98% (active) | 72.5% (active) | 20 | 99% (active) | 85% (active) | 13% | 97% (active) | 47.4% | -9 | 98% (active) | 60.3% | -12% | 99% (active) | 75.7% (active) | -6% | 98% (active) | 84.7% (active) |
| O=C(O)/C(=C/c1ccccc1)c1ccc2ccccc2c1Br | 11% | 99% (active) | 99.6% (active) | 1 | 100% (active) | 99.7% (active) | 7% | 100% (active) | 99.7% (active) | -18 | 99% (active) | 99.2% (active) | -10% | 99% (active) | 99.7% (active) | 33% | 99% (active) | 99.7% (active) |
| C=CCOc1ccccc1C(OCC)OCC | 8% | 74% (active) | 46.5% | 7 | 35% | 23.3% | 8% | 76% (active) | 52.6% | 11 | 32% | 7.75% | 7% | 81% (active) | 30.2% | 0% | 87% (active) | 43.8% |
| O=c1ssc(=Nc2ccc(Cl)cc2)n1-c1ccc(Cl)cc1 | 77% (active) | 99% (active) | 98.5% (active) | 57 | 99% (active) | 99.4% (active) | 95% (active) | 99% (active) | 98.2% (active) | 16 | 99% (active) | 87.9% (active) | 74% (active) | 99% (active) | 99.5% (active) | 30% | 99% (active) | 98% (active) |
| O=[N+]([O-])/C=C/c1c[nH]c2c1ccc1ccccc12 | 42% | 92% (active) | 84.4% (active) | 53 | 90% (active) | 84.7% (active) | 59% | 81% (active) | 94.2% (active) | 30 | 93% (active) | 89% (active) | 88% (active) | 95% (active) | 75.3% (active) | 55% | 94% (active) | 93.5% (active) |
| CCCCCCCN1C(=O)c2ccccc2S1(=O)=O | -2% | 95% (active) | 95.1% (active) | -12 | 76% (active) | 87.3% (active) | 12% | 94% (active) | 86.2% (active) | -4 | 73% (active) | 43% | 14% | 89% (active) | 93.5% (active) | 39% | 96% (active) | 84.8% (active) |
| NN(Cc1ccccc1)c1ccccc1 | 50% | 83% (active) | 89.3% (active) | 47 | 87% (active) | 91.7% (active) | 20% | 100% (active) | 91.8% (active) | 43 | 99% (active) | 90% (active) | 40% | 99% (active) | 90.5% (active) | 27% | 77% (active) | 88.6% (active) |
| COc1cc(CSc2ccc(O)cc2)cc(OC)c1OC | -3% | 34% | 79.1% (active) | -18 | -16% | 84.3% (active) | -24% | 29% | 84.9% (active) | -18 | 4% | 50% | -13% | 21% | 81.8% (active) | -5% | -4% | 82.3% (active) |
| CN(C)CC(CN(C)C)C(=O)c1ccc(Oc2ccc(Cl)cc2)cc1 | 72% (active) | 98% (active) | 7.8% | 60 | 99% (active) | 52.3% | 85% (active) | 99% (active) | 50.9% | 36 | 98% (active) | 5.15% | 72% (active) | 99% (active) | 51.6% | 92% (active) | 98% (active) | 6.95% |
| COC(=O)[C@@H](O)[C@]1(C(=O)OC)C2O[C@@H](OC)[C@@H]1CCCCCC[C@H]2O | 21% | 11% | -2.05% | 10 | 11% | 0.45% | 10% | 17% | -6.85% | 17 | 29% | 2.1% | 18% | 13% | 8.85% | 19% | 12% | -1.95% |
| CC(=O)OC1CC2Cc3ccccc3C3(O)COC213 (configuration not stated) | -1% | 48% | 49.2% | 6 | 75% (active) | 45.4% | 6% | 76% (active) | 76.7% (active) | 3 | 17% | 14.1% | -7% | 59% | 59% | -2% | 83% (active) | 31.1% |
| S=C(N/N=C1/CCCC/C1=N/NC(=S)N1CCOCC1)N1CCOCC1 | 38% | 96% (active) | 90.1% (active) | 33 | 99% (active) | 93.7% (active) | 40% | 99% (active) | 91.4% (active) | 32 | 98% (active) | 91.2% (active) | 51% | 99% (active) | 91% (active) | 41% | 97% (active) | 91.2% (active) |
| Cc1occc1C(=S)Nc1ccc(Cl)c(/C=N/OC(C)C)c1 | 12% | 83% (active) | 77.5% (active) | 13 | 77% (active) | 59.2% | 13% | 80% (active) | 71.3% (active) | 24 | 81% (active) | 75.6% (active) | 22% | 86% (active) | 73.5% (active) | 17% | 91% (active) | 77.8% (active) |
| Cc1c(O)c(Br)c(C)c(O)c1Br (tested in a mixture with another compound) | 0% | 85% (active) | 75.8% (active) | 21 | 69% | 49.8% | -2% | 90% (active) | 80.6% (active) | -2 | 47% | 1.05% | 1% | 77% (active) | 61.6% | 8% | 86% (active) | 62.1% |
| CC(C)(C)C(=O)OC12/C(=N/O)CCCCCC1c1ccccc12 (configuration not stated) | -17% | 88% (active) | 81.8% (active) | 6 | 92% (active) | 86% (active) | -12% | 89% (active) | 81.2% (active) | 31 | 96% (active) | 85.3% (active) | -9% | 93% (active) | 84.2% (active) | 14% | 92% (active) | 80.5% (active) |
| Cc1ccc(C2=C(C#N)C(c3ccccc3)C(C#N)=C(N)O2)cc1 (configuration not stated) | 57% | 95% (active) | 97.5% (active) | 53 | 99% (active) | 98.5% (active) | 71% (active) | 98% (active) | 97.8% (active) | 35 | 99% (active) | 98.9% (active) | 48% | 98% (active) | 97.9% (active) | 59% | 98% (active) | 98.5% (active) |
| C1=CC2C(c3cccc4ccccc34)O[C@H]2O1 (some centres not stated) | 39% | 99% (active) | 98.8% (active) | 11 | 99% (active) | 98.5% (active) | 13% | 99% (active) | 98.8% (active) | 7 | 98% (active) | 98.8% (active) | 3% | 99% (active) | 98.4% (active) | 28% | 99% (active) | 98.3% (active) |
